Compound activity as filed in PubChem.
Wnt bcat act = Wnt/beta-catenin pathway activators, primary screen, cell-based, plate reader, single point; AID 743398, 2014; actives 1.2% (n = 300,000); activation, % at 9.35 µM; Wnt/beta-catenin reporter cell assay, activator; in the data active means activation above about 30%, passing the limit was not always enough;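 further: 0% = neutral control wells and 100% = positive control wells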
esBAF inh = Bmi1 luciferase reporter increase in mESCs, primary screen, esBAF inhibitor project, mouse ES cells, Bmi1 luciferase knock-in, single point; actives 2% (n = 350,000); 24 h; 100% = twice the neutral-well signal; reporter increase, % at 12.5 µM; AID 602393, 2012; in the data active means activation above about 40%;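 further: 0% = median of the plate's neutral control wells and 100% = double that signal; a rise in the Bmi1 reporter signal indicates esBAF inhibition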
MITF act = activators of MITF-driven TRPM1 promoter reporter, primary screen, cell-based, SK-MEL-5, luciferase, single point; SK-MEL-5 TRPM1-promoter luciferase, 24 h; % of positive control, neutral wells = 0; activation, % at 12.5 µM; actives 0.75% (n = 300,000);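 active means mean activation of at least 80% with every replicate also reaching 80%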;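 further: 0% = neutral control wells and 100% = parthenolide positive control wells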
FXN GAA850 act = FXN promoter activators, primary screen, cell-based, luciferase luminescence, HEK293 lucGAA850; HEK293 lucGAA850 FXN promoter luciferase reporter, 24 h; percent of 10 µM SAHA response; activation, % at 6 µM; actives 0.56% (n = 360,000); AID 540364, 2011;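 active means activation above the average of all compounds screened plus 3 SD, cutoff fixed separately per campaign, cut at about 7.5% in these data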;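 further: 0% = DMSO wells and 100% = 10 µM SAHA wells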
* marks the source's active call; other numbers are inactive results. The list is not random: actives were taken first. Their share in the collection is about 2.8%.

For C[C@H]1CCCCO[C@@H](CN(C)Cc2ccc(C(F)(F)F)cc2)[C@@H](C)CN([C@@H](C)CO)C(=O)c2cc(NS(C)(=O)=O)ccc2O1 the results were esBAF inh 6.
`Cc1ccc(C(=O)NCCc2c[nH]c3ccccc23)c(C)c1` gave Wnt bcat act 24, esBAF inh 71*, MITF act 76 and FXN GAA850 act 5.
Screening COc1ccc(-c2oc3ccccc3c(=O)c2OC(C)=O)cc1 returned Wnt bcat act -4, esBAF inh 75*, MITF act 46 and FXN GAA850 act 7.
CCCOc1ccc(-c2cnc(N)s2)cc1 was read as Wnt bcat act 20, esBAF inh 76*, MITF act 88* and FXN GAA850 act 4.
CCn1c(SCC(=O)Nc2ccccc2F)nnc1-c1cnccn1 was read as Wnt bcat act 1, esBAF inh -4, MITF act 11 and FXN GAA850 act 2.
`COc1ccc(C(=O)Nc2nc(-c3cccs3)cs2)cc1` gave esBAF inh 84*, MITF act 45 and FXN GAA850 act 2.
For CNC(=O)C[C@@H]1CC[C@H]2[C@@H](COC[C@H](O)CN2Cc2ccc(C(F)(F)F)cc2)O1 the results were esBAF inh 2.
For CCn1c(=O)c(C(=O)NCc2ccccc2)c(O)c2ccccc21 the results were Wnt bcat act 0, esBAF inh -1, MITF act 2 and FXN GAA850 act 2.
For COc1ccc(OC)c(C2C(C#N)=C(N)N(N(C)C)C3=C2C(=O)CC(C)(C)C3)c1 (stereo unspecified) the results were Wnt bcat act 0, MITF act 4 and FXN GAA850 act 0.
`C/C(=N\Nc1nc2c(s1)CCCC2)c1ccccc1` gave Wnt bcat act 6, esBAF inh 47*, MITF act 76 and FXN GAA850 act 0.
`Cc1ccc(Nc2nc(N)nc(CSC(=S)N3CCOCC3)n2)cc1` gave esBAF inh -12 and FXN GAA850 act 3.
Screening O=C(N[C@@H]1CC[C@H](CCNC(=O)C2CCCC2)O[C@@H]1CO)c1ccncc1 returned esBAF inh 0.
O=C(NN=C1CCCC1)c1ccccc1[N+](=O)[O-] was read as Wnt bcat act 1, esBAF inh 9 and FXN GAA850 act 1.
Screening O=C(NC(=S)Nc1ccc2c(c1)OCCO2)c1ccccc1F returned Wnt bcat act 18, esBAF inh 54*, MITF act 85* and FXN GAA850 act 4.
`CCOC(=O)CSc1nc2cccnc2n1C` gave Wnt bcat act -1, esBAF inh -2, MITF act 8 and FXN GAA850 act 1.
`CC(=O)c1c(C)[nH]c(C(=O)Nc2cccc(C)n2)c1C` gave Wnt bcat act 39*, esBAF inh -6, MITF act 60 and FXN GAA850 act -1.
`COc1ccc2oc(C(=O)N3CCN(S(=O)(=O)c4c(C)c(C)cc(C)c4C)CC3)c(C)c2c1` gave Wnt bcat act -3, esBAF inh 51* and FXN GAA850 act 0.
CC(C)NC(=O)Nc1ccc2c(c1)C(=O)N([C@@H](C)CO)C[C@@H](C)[C@H](CN(C)Cc1ccc(Oc3ccccc3)cc1)O2 was read as esBAF inh 2.
Screening CCCc1nc2oc3c(NCC(C)O)ncnc3c2c2c1CCCC2 (stereo unspecified) returned Wnt bcat act 38* and FXN GAA850 act 3.
O=c1[nH]c(-c2ccc(O)cc2)nc2scc(-c3cccs3)c12 was read as Wnt bcat act -3, esBAF inh 61*, MITF act 114* and FXN GAA850 act 6.
`C[C@@H]1CN([C@H](C)CO)C(=O)Cc2cc(NS(=O)(=O)c3cccs3)ccc2O[C@@H]1CN(C)S(=O)(=O)c1cn(C)cn1` gave esBAF inh -7.
CC1CCCCC1NC(=O)COc1ccccc1C#N (stereo unspecified) was read as Wnt bcat act 8, esBAF inh 53*, MITF act 6 and FXN GAA850 act 1.
Screening Cc1ccccc1OCc1nc(-c2ccc(NC(=O)c3ccco3)cc2)no1 returned Wnt bcat act -1, esBAF inh 27, MITF act 103* and FXN GAA850 act 5.
For Cc1noc(C)c1NC(=O)Nc1cccc2c1O[C@H](CN(C)C(=O)Nc1ccc(F)cc1)[C@@H](C)CN([C@H](C)CO)C2=O the results were esBAF inh 2.
Cc1ccc(C(=O)Nc2nccc(-c3cccs3)n2)cc1 was read as esBAF inh 10 and FXN GAA850 act 3.
Cc1c(C(=O)NCc2cccnc2)sc2nc(-c3ccccc3)cn12 was read as Wnt bcat act 7, esBAF inh 66* and FXN GAA850 act 5.
Screening COc1cc(NC(=O)C(C)C)ccc1NC(=O)c1cc2ccccc2o1 returned Wnt bcat act 13, esBAF inh 60*, MITF act 84* and FXN GAA850 act 4.
Screening O=C(Nc1ccc(Br)cc1)Nc1ccccc1F returned Wnt bcat act 20, esBAF inh inconclusive, MITF act 52 and FXN GAA850 act 3.
For Cc1ccc(/C=C(\C#N)C(=O)Nc2ccccn2)o1 the results were Wnt bcat act 20, esBAF inh 63*, MITF act 103* and FXN GAA850 act 3.
Screening COc1cccc(OCc2cc(C(=O)N(C)Cc3nc(C)cs3)no2)c1 returned Wnt bcat act 27, esBAF inh 78*, MITF act 74 and FXN GAA850 act 4.
For C[C@H](CO)N1C[C@H](C)[C@H](CN(C)S(=O)(=O)c2ccc(F)cc2)OCCCC[C@H](C)Oc2ccc(NC(=O)c3ccncc3)cc2C1=O the results were esBAF inh 0.
For Cc1noc(C)c1S(=O)(=O)Nc1cccc2c1O[C@H](CN(C)C(=O)Nc1ccc3c(c1)OCO3)[C@H](C)CN([C@H](C)CO)C2=O the results were esBAF inh 1.
`O=C(c1c(F)cccc1F)N1CCCC(c2nc(-c3cccs3)no2)C1` (stereo unspecified) gave Wnt bcat act 13, esBAF inh 81*, MITF act 48 and FXN GAA850 act 4.
Screening COc1ccc(CN(C)C[C@@H]2OCCCC[C@H](C)Oc3ccc(NS(=O)(=O)c4ccc(Cl)cc4)cc3C(=O)N([C@@H](C)CO)C[C@H]2C)cc1 returned esBAF inh -8.
For C[C@@H]1CCCCO[C@H](CN(C)S(=O)(=O)c2ccc(F)cc2)[C@@H](C)CN([C@H](C)CO)C(=O)c2cc(NC(=O)c3ccncc3)ccc2O1 the results were esBAF inh -3.
For c1ccc(CCc2nc3ccccc3[nH]2)cc1 the results were Wnt bcat act 42*, esBAF inh 20, MITF act 69 and FXN GAA850 act 3.
`COc1ccc(Nc2ncnc3nc[nH]c23)cc1OC` gave esBAF inh -4, MITF act -11 and FXN GAA850 act 0.
For CCCC#Cc1cnc2c(c1)C(=O)N([C@H](C)CO)C[C@H](C)[C@H](CN(C)C(=O)c1cccc(F)c1)O2 the results were esBAF inh 1.
C[C@@H]1CN([C@H](C)CO)C(=O)c2cc(/C=C/c3ccccc3)cnc2O[C@@H]1CN(C)C(=O)C1CCC1 was read as esBAF inh 1.
`C[C@@H]1CN([C@@H](C)CO)C(=O)c2cc(NC(=O)Nc3ccc(C(F)(F)F)cc3)ccc2O[C@@H](C)CCCCO[C@H]1CN(C)Cc1ccc(Cl)c(Cl)c1` gave esBAF inh 3.
